Data as given in PubChem BioAssay (Tox21).
Values joined by “and” are separate entries in the source; they are usually repeats but may differ in a detail not shown here. Equal entries are not always repeated. Inconclusive results are not listed. A call without a number means that no potency is given here. Active and inactive are the calls of the source. The call rests on the fitted dose curve; in most records, active means well fitted cell-killing curve with a large enough effect in the repeat runs; inconclusive means weak or mixed curves, or effect the other way; inactive means flat fitted curve, though single readings scatter.
Potency means the concentration at half of the fitted maximal effect.

Experiment: qHTS assay to identify small molecule agonists of the constitutive androstane receptor (CAR) signaling pathway - cell viability counter screen (AID 1224836); further: nearly all actives have a fitted effect of over 45% in size
Details: HepG2-CYP2B6-hCAR viability, CellTiter-Fluor, 23 h, PK11195 added to every well; series mostly up to 92.4 µM
Source text: U.S. Tox21 Program National Center for Advancing Translational Sciences [NCATS] NIH Chemical Genomics Center [NCGC] U.S. Environmental Protection Agency [EPA] National Institutes of Environmental Health Sciences [NIEHS] National Toxicology Program [NTP] U.S. Food and Drug Administration [FDA] Tox21 Assay Overview: The constitutive androstane receptor (CAR) is a nuclear receptor which regulates multiple drug metabolizing enzymes (DMEs) and transporters. Activating CAR will generally increase the transcription and subsequent translation of CYP2B6 and CYP3A4. These two DMEs represent about 50% of the drug metabolizing potential in the body. […] Recently, there have also been studies performed indicating CARs role in energy metabolism and cancer therapy. Therefore, inducing CARs activity could have a potential effect on diabetes and cancer. Identifying environmental toxins and compounds which modulate CAR, through the use of the Tox21 10K compound collection, will be an important step in determining the toxicity and potential therapeutic effects these factors will have on the human body. To differentiate true CAR agonists from cytotoxic substances, the assay is multiplexed with a cell viability assay.
Tox21 Assay Protocol Summary: A double-stable (hCAR and CYP2B6-2.2kb) transfected cell line, derived from human hepatoma (HepG2) cells, was utilized for the duration of the quantitative high-throughput screens. The HepG2-CYP2B6-hCAR cells were dispensed at 2500 cells/4 uL/well in 1536-well white solid bottom plates using a Multidrop Combi. After the assay plates were incubated at 37 C/5% CO2 for 4 hrs, 23 nL of compounds at 15 concentrations (from 5-48 columns) or positive control (from 1 to 4 columns) were transferred to the assay plates using a Pintool station. One uL of PK11195 (final concentration = 0.75 uM) was added, using a Flying Reagent Dispenser, inside each well. After a 23 hr incubation period at 37 C/5% CO2, 1 uL of CellTiter-Fluor reagent was added into each well of the assay plates using a Flying Reagent Dispenser. The fluorescence intensity in the plates was then measured using a ViewLux plate reader.
In the case of `CCOC(=O)C1OC1c1ccccc1` (stereo not given), the Potency is reported as “inactive”. With `Cc1ccc(C(=O)O)o1` the Potency was “inactive”. With `Clc1ccc(Cl)c(Cl)c1Cl` the Potency was “inactive”. With `CNC[C@H](O)[C@@H](O)[C@H](O)[C@H](O)CO` the Potency was “inactive”. For `CC(C)(CO)COC(=O)C(C)(C)CO`, the Potency was “inactive”. For `C[C@@H](O)[C@H]1C(=O)N2C(C(=O)O)=C(S[C@@H]3CN[C@H](C(=O)N(C)C)C3)[C@H](C)[C@H]12`, the Potency was “inactive”. For `O=S(=O)(Oc1ccc(Cl)cc1Cl)c1ccccc1`, the Potency was “inactive”. With `CC(=O)CCc1ccccc1` the Potency was “inactive”. For `CCCCC(CC)COC(C)=O` (stereo not given), the Potency was “inactive”. For `CCCCC/C=C\C/C=C\CCCCCCCC(=O)OC`, the Potency was “inactive”. For `CC1=CC[C@H]2C[C@@H]1C2(C)C`, the Potency was “inactive”. With `c1ccc2ccccc2c1` the Potency was “inactive”. For `C=C(C)C(=O)OCCCCCC`, the Potency was “inactive”. With `CN(C)c1ccc(C(=N)c2ccc(N(C)C)cc2)cc1` the Potency was 24 µM (active) and 23.4 µM (active). With `O=C1O[C@H](CO)[C@@H](O)[C@H](O)[C@H]1O` the Potency was “inactive”. With `Cc1cc(Cc2ccc(N)c(C)c2)ccc1N` the Potency was “inactive”. With `O=C(c1ccc(O)cc1)c1ccc(O)cc1O` the Potency was “inactive”. For `C=C(C)C(=O)OCC(CC)(COC(=O)C(=C)C)COC(=O)C(=C)C`, the Potency was “inactive”. For `O=c1c(-c2ccc(O)cc2)coc2cc(O)ccc12`, the Potency was “inactive”. For `CCCCNC(N)=O`, the Potency was “inactive”. With `Oc1ccc2ccccc2c1` the Potency was “inactive”. In the case of `CC[Si](OC(C)=O)(OC(C)=O)OC(C)=O`, the Potency is reported as “inactive”. In the case of `CC1=C(/C=C/C(C)=C/C=C/C(C)=C/CO)C(C)(C)CCC1`, the Potency is reported as “inactive”. In the case of `CC(C)Cc1ccccc1`, the Potency is reported as “inactive”. In the case of `O=Nc1ccc(O)cc1`, the Potency is reported as “inactive”. For `C/C=C(C)/C=C/C=C(C)C`, the Potency was “inactive”. In the case of `Nc1cc(-c2ccncc2)c[nH]c1=O`, the Potency is reported as “inactive”. In the case of `Oc1ccc2ccccc2c1N=Nc1ccccc1`, the Potency is reported as 48.5 µM (active) and 30.6 µM (active). In the case of `COC(=O)c1ccccc1O`, the Potency is reported as “inactive”. For `OC[C@@H](O)[C@@H](O)[C@H](O)[C@@H](O)CO`, the Potency was “inactive”. For `CCCCCCCCC`, the Potency was “inactive”. With `O=C1CCCCC1` the Potency was “inactive”. With `CCC(C)C=O` (stereo not given) the Potency was “inactive”. With `CCCCOCCO` the Potency was “inactive”. With `CCOC(=O)[C@H](CCc1ccccc1)N[C@@H](C)C(=O)N1Cc2ccccc2C[C@H]1C(=O)O` the Potency was “inactive”. With `CCc1ccccc1O` the Potency was “inactive”. In the case of `COCC(C)O` (stereo not given), the Potency is reported as “inactive”. In the case of `CC(C)(N=C=O)c1cccc(C(C)(C)N=C=O)c1`, the Potency is reported as “inactive”. With `OCCOCCOCCOCCO` the Potency was “inactive”. For `O=C(c1cc(O)c(O)c(O)c1)c1ccc(O)c(O)c1O`, the Potency was “inactive”.
